Measured values taken from PubChem BioAssay (NCATS).
Inconclusive results are not listed. Values without a mark were called inactive. Calls follow the shape of the dose curve; as a rule, active = well fitted inhibition curve with a large enough effect; inconclusive = small, poorly fitted or top-dose-only effect; inactive = flat fitted curve, though single readings scatter.

Target: Lysine-specific demethylase 5B (Homo sapiens) (UniProt Q9UGL1)
Assay: Optimization screen for KDM5B Histone Demethylases FDH coupled qHTS against the LOPAC library (AID 1347166); also: 0% is about no effect
Settings: KDM5B demethylation, FDH-coupled NADH fluorescence (FDH is formaldehyde dehydrogenase); at 57.5 µM (top of the series)
Outline: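 KDM5BDeltaAP (200nM final) in 50mM HEPES pH 7.5, 0.01% Tween-20 was preincubated with compound for 10 min at room temperature. A substrate mix of 12.5uM H3K4Me3, 25uM a-ketoglutarate, ascorbate, Fe2+, NAD+ and formaldehyde dehydrogenase was then added. NADH fluorescence (340/450 nm) was read initially and after 30 min.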

Chain of Lysine-specific demethylase 5B (Homo sapiens) (Q9UGL1 whole entry, looked up): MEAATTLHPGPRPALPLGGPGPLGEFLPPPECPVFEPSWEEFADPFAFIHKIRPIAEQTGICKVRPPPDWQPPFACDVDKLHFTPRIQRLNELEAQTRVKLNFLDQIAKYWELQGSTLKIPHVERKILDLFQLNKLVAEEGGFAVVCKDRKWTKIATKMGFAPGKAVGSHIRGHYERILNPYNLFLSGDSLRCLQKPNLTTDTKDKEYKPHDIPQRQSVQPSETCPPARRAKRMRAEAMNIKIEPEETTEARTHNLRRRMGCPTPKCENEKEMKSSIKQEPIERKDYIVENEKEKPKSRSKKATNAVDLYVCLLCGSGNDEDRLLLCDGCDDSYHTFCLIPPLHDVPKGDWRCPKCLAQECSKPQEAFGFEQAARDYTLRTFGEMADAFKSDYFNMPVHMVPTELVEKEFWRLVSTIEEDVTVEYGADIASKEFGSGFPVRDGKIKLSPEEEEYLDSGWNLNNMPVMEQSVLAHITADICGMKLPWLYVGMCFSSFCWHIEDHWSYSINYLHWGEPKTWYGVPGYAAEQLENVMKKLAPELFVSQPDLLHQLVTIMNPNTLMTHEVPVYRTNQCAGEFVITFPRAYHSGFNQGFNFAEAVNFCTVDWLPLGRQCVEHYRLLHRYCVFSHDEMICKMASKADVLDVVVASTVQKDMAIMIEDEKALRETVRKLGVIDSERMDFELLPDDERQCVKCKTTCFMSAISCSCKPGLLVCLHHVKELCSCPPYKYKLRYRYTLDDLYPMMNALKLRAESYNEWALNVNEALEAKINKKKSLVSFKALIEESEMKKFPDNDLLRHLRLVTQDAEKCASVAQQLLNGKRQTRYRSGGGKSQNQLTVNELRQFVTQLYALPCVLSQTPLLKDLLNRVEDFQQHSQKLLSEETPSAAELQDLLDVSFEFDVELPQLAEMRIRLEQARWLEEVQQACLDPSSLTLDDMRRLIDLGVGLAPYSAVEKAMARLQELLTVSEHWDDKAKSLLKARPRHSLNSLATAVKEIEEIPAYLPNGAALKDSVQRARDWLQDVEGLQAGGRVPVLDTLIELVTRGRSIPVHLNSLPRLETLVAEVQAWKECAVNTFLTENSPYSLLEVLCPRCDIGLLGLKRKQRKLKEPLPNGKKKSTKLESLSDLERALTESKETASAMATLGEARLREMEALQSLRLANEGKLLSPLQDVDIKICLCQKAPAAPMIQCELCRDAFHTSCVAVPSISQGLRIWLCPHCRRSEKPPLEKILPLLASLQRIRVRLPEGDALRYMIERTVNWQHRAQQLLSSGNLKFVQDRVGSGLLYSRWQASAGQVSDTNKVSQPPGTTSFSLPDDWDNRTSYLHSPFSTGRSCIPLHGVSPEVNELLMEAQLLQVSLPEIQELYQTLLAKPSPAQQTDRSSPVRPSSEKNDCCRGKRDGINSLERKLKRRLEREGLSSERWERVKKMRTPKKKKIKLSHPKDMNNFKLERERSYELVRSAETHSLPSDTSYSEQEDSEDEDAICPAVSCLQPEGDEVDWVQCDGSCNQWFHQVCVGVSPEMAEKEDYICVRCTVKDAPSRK

SMILES	activity, negative = inhibition
CC(C)(C)c1ccc(/C=C/C(=O)Nc2ccc3c(c2)OCCO3)cc1	-12.1%
O=C1OC(=O)C2C3CCC(O3)C12 (stereo unspecified)	3.88%
COc1cccc(OC)c1OCCNCC1CSc2ccccc2O1 (stereo unspecified)	-14.1%
CC(N)(Cc1ccc(O)cc1)C(=O)O (stereo unspecified)	1.49%
CC(=O)O[C@H]1Cc2ccccc2N(C(N)=O)c2ccccc21	-5.85%
O[Si](CCCN1CCCCC1)(c1ccc(F)cc1)C1CCCCC1 (stereo unspecified)	-4.4%
Cc1nc(N=Nc2ccc(C(=O)O)cc2)c(COP(=O)(O)O)c(C=O)c1O	-12.4%
C=CCNc1ncnc2ccc(Br)cc12	-0.201%
COc1ccccc1N1CCN(CCCCNC(=O)c2ccc3ccccc3c2)CC1	-7.43%
C=C(C)C1CC=C(C(=O)O)CC1 (stereo unspecified)	1.54%
C[N+](C)(C)CC=O	-0.629%
CC(=O)[C@H]1CCC2C3CC=C4C[C@@H](OS(=O)(=O)O)CC[C@]4(C)C3CC[C@@]21C (stereo partly specified)	0.452%
CC(=O)O[C@H]1CC2(C)[C@@H](C[C@@H](O)[C@H]3[C@@]4(C)CC[C@@H](O)[C@@H](C)[C@@H]4CC[C@@]32C)C1=C(CCC=C(C)C)C(=O)O (stereo partly specified)	-4.8%
NCCC1CCCC(CCN)N1 (stereo unspecified)	-5.63%
Cc1ccccc1/C=C/C1=NCCN1	-11.5%
Fc1ccc(CN(C2=NCCN2)c2c(Cl)cccc2Cl)cc1	2.64%
NC1CONC1=O (stereo unspecified)	-3.54%
Oc1ccc(Cn2cc[nH]c2=S)cc1	-15.9%

SMILES	activity, negative = inhibition
COc1ccc(C(=O)NCc2cccnc2)cc1C(=O)NCc1cccnc1	-3.95%
COc1cc(CNC(=O)CCCCCCC(C)C)ccc1O	-17%
Nc1ncnc2c1nc(Sc1ccc(Cl)cc1)n2[C@H]1OC2COP(=O)(O)O[C@@H]2C1O (stereo partly specified)	-0.0945%
CCCCCCCCCC[Si](C)(C)CCC(=O)NC(Cc1ccc(C)cc1)c1ccccc1 (stereo unspecified)	-3.59%
C#CC(N)CCC(=O)O (stereo unspecified)	-0.625%
N=S(=O)(O)Cc1noc2ccccc12	3.62%
COc1ccc(-c2ccc(N)[n+](CCCC(=O)O)n2)cc1	-3.69%
CN(C)CCCc1cc(C(=O)Nc2ccc(-c3ccncc3)cc2)ccc1O	-5.29%
C=C1C[C@@]23CC[C@H]4[C@@](C)(CCC[C@@]4(C)C(=O)O)[C@@H]2CC[C@]1(O)C3	-2.05%
N=C(N)c1ccccc1	-3.44%
O=C(O)C1CCCNC1 (stereo unspecified)	-0.313%
CN(C)S(=O)(=O)c1ccc2c(c1)/C(=C/c1cc3c([nH]1)CCCC3)C(=O)N2	-8.97%
O=C(O)/C(=C/c1c(C(=O)O)[nH]c2cc(Cl)cc(Cl)c12)c1ccccc1	-2.54%
NC(=O)CC[C@H](N)C(=O)O	-1.79%
NCCCCN	-1.54%
COc1cc(C(O)CO)ccc1O (stereo unspecified)	-5.15%
c1ccc2c(c1)CC(N1CCN(c3cccc4c3OCCO4)CC1)C2	-5.51%
Nc1ncnc2c1ncn2C1CCCC1	-3.1%
